# FMDV inh = High Throughput Screening for Foot and Mouth Disease Virus Antivirals; FMDV antiviral cell-based qHTS; Potency, µM (top dose mostly 57.9 µM), without a hit: top-dose activity change, negative = inhibition, most hits filed as inhibitors; actives 1.2% (n = 410,000); calls by dose curve; tested in HEK293T cells; also: read-out not given here; potency is read from the fitted curve at half-maximal effect; % is scaled to controls: 0 for no effect and ±100 for the full control effect; nearly all actives have a fitted effect of over 45% in size
# HCV inhibitor = qHTS Assay for Inhibitors of Hepatitis C Virus (HCV); actives 3.4% (n = 340,000); AID 651820, 2012; Huh7.5.1 HCVcc-Cre infection, luciferase reporter, 44 h; Potency, µM (titrated, usually from 41.8 µM), inactives show at the top dose activity change, negative = inhibition, actives largely listed as inhibitors; active = well fitted inhibition curve with a large enough effect; inconclusive = small, poorly fitted or top-dose-only effect, or another doubt; inactive = no such curve, though single readings can be large or run the other way; also: potency is read from the fitted curve at half-maximal effect; % is scaled to controls: 0 for no effect and ±100 for the full control effect
#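 Infectious HCVcc-Cre (~0.5 moi) was added to cells just after compound, with cells seeded 4 h earlier at 1,000 per well. Luciferase activity after 44 h culture reported infection; substrate was incubated 15 min at room temperature before reading.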
# Cycloheximide cs = Cycloheximide Counterscreen for Small Molecule Inhibitors of Shiga Toxin; cell reporter, cycloheximide protein synthesis inhibition counterscreen; max response, %; actives 12% (n = 300,000); AID 2314, 2010; in the data active = max response mostly above about 13%, no sharp cut-off; inactive = mostly below about 14%; also: read at 38.3 µM for the half of the compounds with a filed dose; 0% is about no effect
# Lassa entry inh = qHTS for Inhibitors of binding or entry into cells for Lassa Virus; Lassa virus pseudotype entry inhibition, cell reporter; Potency, µM (series often up to 37.9 µM), without a hit: at the highest dose activity change, negative = inhibition, most hits filed as inhibitors; actives 1.2% (n = 300,000); calls by dose curve; tested in HEK293 cells; also: potency is read from the fitted curve at half-maximal effect; % is scaled to controls: 0 for no effect and ±100 for the full control effect; nearly all actives have a fitted effect of over 50% in size
# MARV entry inh = qHTS for inhibitors of binding or entry into cells for Marburg Virus; Potency, µM (highest dose often 37.8 µM), for inactives: top-dose activity change, negative = inhibition, most hits filed as inhibitors; actives 1.8% (n = 300,000); AID 540276, 2011; Marburg virus pseudotyped entry inhibition, cell reporter; calls by dose curve; tested in HEK293 cells; also: potency is read from the fitted curve at half-maximal effect; % is scaled to controls: 0 for no effect and ±100 for the full control effect
# Shiga toxin inh = A qHTS for Small Molecule Inhibitors of Shiga Toxin; inhibition, % at 38.7 µM; actives 9.2% (n = 290,000); Vero cells, Shiga toxin protein synthesis inhibition reporter; AID 2315, 2010; in the data active = inhibition mostly above about 28%, no sharp cut-off; inactive = mostly below about 43%; also: 0% is about no effect
# * marks the source's active call; other numbers are inactive results; u = inconclusive; x = no result given; + = active, no number; [ ] = another dose, or the depositor's remark. Shown are actives, neighbours in structure and some others; about 13% of the full set was active somewhere.
SMILES,FMDV inh,HCV inhibitor,Cycloheximide cs,Lassa entry inh,MARV entry inh,Shiga toxin inh
COc1cc2c(cc1OC)OC(C)(C)C=C2,16%,x,x,x,x,x
CCOc1ccc(-c2cnc3cccnn23)cc1,34%,x,x,x,x,x
COc1cccc(NC(=O)CSc2nc3c(sc4ccccc43)c(=O)n2CCN(C)C)c1,-9%,u,-8,u,u,-12
Cc1ccc(S(=O)(=O)N(C)C)cc1NC(=O)C(C)[N+]12CCN(CC1)CC2 (centres undefined),-17%,-5%,1,x,x,-9
COc1ccc(-n2nc3c(c2NC(=O)C(C)Cl)CSC3)cc1 (centres undefined),-8%,-12%,-3,x,x,-4
CCOC(=O)N1C(=O)[C@](CC)(c2ccccc2)N1C(=O)OCC,-1%,4%,19*,x,x,9
Cc1nnc(Oc2ccccc2F)c2ccccc12,63%,4%,33*,7%,21%,106*
Cc1cccc(NC(=O)CSCC(=O)Nc2ccccc2N2CCCCC2)c1,-18%,u,x,u,11µM*,x
Cc1ccc(N2C(=N)SCC2=O)cc1Cl,-26%,6%,4,-8%,4%,-8
Cc1ccc(/C=C/C(=O)CCC(=O)O)cc1,18%,10%,35*,5%[46.1 µM],26%[46.1 µM],64*
COc1ccc(-c2nnc3c4ccccc4c(C)nn23)cc1,26%,-11%,28*,5%,26%,96
C/C(=N/NC(=O)C1CCN(S(=O)(=O)c2ccc(C)cc2)CC1)c1cccc([N+](=O)[O-])c1,-7%,u,1,0%,12%,-11
CCc1c(C)sc(NC(=O)c2cccs2)c1C(=O)OC(C)C,x,u,-1,u,9.2µM*,-6
Cn1cccc1C(=O)OCC(=O)NC(=O)c1ccc(Cl)cc1,-1%,-4%,x,20%,u,x
Cc1ccc2nc(NC(=O)CN3CCN(c4ccccn4)CC3)sc2c1,-22%,u,-3,-24%[46.1 µM],1%[46.1 µM],16
CN(C)c1ccc(-c2nc(N(C)C)c3ccccc3n2)cc1,15%,x,x,x,x,x
CCCCC[C@@H](/C=C/C1C(=O)C=C[C@H]1C/C=C\CCCC(=O)OC)OC(C)=O (some centres undefined),28µM*,-9%[8.37 µM],x,x,x,x
O=C(NNC(=S)Nc1ccc(Br)cc1)c1ccccc1,44%,10%,23*,34%[46.1 µM],u,34
Fc1ccc(NC(=S)N2CCc3ccccc3C2)c(F)c1,37%,-12%,32*,-9%[46.1 µM],-1%[46.1 µM],67*
C/C(=N/NC(=O)c1ccc(C)s1)c1cccnc1,56%,1%,34*,x,x,71*
CCN(CC)C(=O)CSc1cn(CC(=O)N2CCCCCC2)c2ccccc12,8%,x,x,9%[46.1 µM],x,x
COc1cccc(C(=O)Nc2ccc3c(c2)C(=O)N(CC2CCCO2)C3=O)c1 (centres undefined),u,-16%,44*,8%,u,55*
C[n+]1ccc(CC2C(=[N+]([O-])[O-])C=Nc3ncnn32)cc1 (centres undefined),-6%,10%,-1,x,x,-13
Cc1ccc2[nH]c(CNC(=O)c3ccccc3F)cc2c1,32%,-8%,29*,u,u,51
CC(=O)c1ccc(NC(=O)c2sc3nc(N4CCOCC4)c4c(c3c2N)CCCC4)cc1,6%,-17%,21*,x,x,65*
O=C(NCc1ccc(Cl)cc1)C1CCN(S(=O)(=O)Cc2ccccc2)CC1,-19%,x,x,16%[46.1 µM],-14%[46.1 µM],x
NS(=O)(=O)c1ccc(CCNc2ccccc2[N+](=O)[O-])cc1,24%,-12%,36*,10%[46.1 µM],u,77*
O=C1c2ccccc2NC(c2ccco2)N1/N=C/c1ccco1 (centres undefined),-2%,-7%,32*,-3%[46.1 µM],0%,71
Cc1cc(NS(=O)(=O)c2ccc(NC(=O)/C=C/c3ccccc3Cl)cc2)no1,5%,8%,-2,-21%,8%,-4
Cc1cc(C)cc(C(=O)N(C)C2CCCN(Cc3ccccc3F)C2)c1 (centres undefined),0%,13µM*,-4,x,x,-3

# From PubChem BioAssay
